Screens as filed in PubChem.
GC-B act – GC-B (human) receptor activation; activation, % at 10 µM; AID 1920062; 0.11% of 370,000 active; HEK293-GC-B cells, CNP EC30, cGMP TR-FRET; 0% at EC30 CNP, 100% saturating CNP;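 active means activation at 10 µM reaching about 35% in either raw or pattern-adjusted values, limit read from the data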
NOD2 RIPK2 PPI – inhibitors of human NOD2-RIPK2 interaction. O43353. CHO BLA complementation NOD2-RIPK2, CCF4 ratio. inhibition, % at 4.98 µM. 0.38% of 360,000 active; in the data active means inhibition above about 21%;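 further: 0% = vehicle only and 100% = reference blocker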
Target sequence (O43353 whole entry, looked up): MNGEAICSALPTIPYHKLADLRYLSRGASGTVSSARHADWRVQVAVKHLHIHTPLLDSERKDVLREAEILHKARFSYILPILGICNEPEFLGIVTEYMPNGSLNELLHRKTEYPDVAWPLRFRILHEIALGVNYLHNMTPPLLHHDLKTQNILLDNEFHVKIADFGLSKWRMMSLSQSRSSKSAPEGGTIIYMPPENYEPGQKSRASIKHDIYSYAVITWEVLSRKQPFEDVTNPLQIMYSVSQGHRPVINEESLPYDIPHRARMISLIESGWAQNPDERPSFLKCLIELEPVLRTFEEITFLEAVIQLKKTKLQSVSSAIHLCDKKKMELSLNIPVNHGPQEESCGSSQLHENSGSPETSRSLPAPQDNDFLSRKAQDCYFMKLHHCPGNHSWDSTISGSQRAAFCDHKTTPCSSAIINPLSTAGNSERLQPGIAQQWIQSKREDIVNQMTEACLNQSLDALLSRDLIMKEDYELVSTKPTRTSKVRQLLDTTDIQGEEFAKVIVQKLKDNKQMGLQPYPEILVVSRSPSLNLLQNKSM
TLR4 MyD88 comp – inhibitors of human TLR4-MyD88 binding; O00206+Q99836; inhibition, % at 8.4 µM; 0.18% of 200,000 active; HeLa CL3-4 TLR4/MyD88 BLA complementation, FRET ratio; in the data active means inhibition above about 25%;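 further: 0% = vehicle and 100% = reference inhibitor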
TLR9-MyD88 inh – blocks human TLR9 binding to MyD88; 0.21% of 340,000 active; CHO BLA complementation TLR9-MyD88, CCF4 FRET ratio; Q9NR96+Q99836; inhibition, % at 4.98 µM;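 active means inhibition above the mean over all tested compounds plus 3 SD, cut at about 21% in these data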;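 further: 0% = DMSO only wells and 100% = clavulanate BLA inhibitor control wells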
NPR1 activator – GC-A (human) enzyme activation. 0.14% of 370,000 active. activation, % at 10 µM. HEK293 GC-A cells, cGMP TR-FRET, EC30 ANP; 0% at EC30 ANP, 100% saturating ANP. P16066; in the data active means activation above about 40%
Neddylation inh – cullin neddylation inhibition. inhibition, % at 25 µM. TR-FRET cullin neddylation, biochemical. 0.58% of 360,000 active; in the data active means inhibition above about 36%
NOD2 RIPK2 conf – NOD2-RIPK2 interaction inhibition confirmed; shares compounds with NOD2 RIPK2 PPI; CHO cells, NOD2-RIPK2 BLA complementation, CCF4 FRET; inhibition, % at 4.98 µM; 70% of 1,200 active; AID 624370;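 active means mean inhibition across replicates above a set limit taken from the earlier primary screen, cut at about 21% in these data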;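 further: 0% = DMSO-only wells and the high end = clavulanate BLA-blocked wells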
BLA counter – NOD2-RIPK2 counterscreen BLA reporter activity; shares compounds with NOD2 RIPK2 PPI; CHO BLA reporter, CCF4 FRET ratio; inhibition, % at 4.98 µM; 57% of 1,200 active; AID 624371;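 active means mean inhibition above the low-control mean inhibition plus three low-control SD, cut at about 11% in these data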;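 further: 0% = DMSO only wells and 100% = clavulanate high control wells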
* = called active by the depositor; i = inactive; · = no result shown. Hits are enriched below; roughly 1.2% of the tested compounds scored in any of these assays.

SMILES	GC-B act	NOD2 RIPK2 PPI	TLR4 MyD88 comp	TLR9-MyD88 inh	NPR1 activator	Neddylation inh	NOD2 RIPK2 conf	BLA counter
O=C(NCc1ccco1)Nc1ccc(Br)cc1	-7	1	-9	-7	-1	-3	·	·
Clc1nc2c(-c3ccccc3)nnn2c2ccccc12	10	24*	·	20	28	2	80*	62*
COc1nnc(-c2ccc(N3CCCCC3)c(NC(=O)COc3ccccc3)c2)c2ccccc12	1	-5	·	3	2	8	·	·
CN(C)c1ccsc1C(=O)NNS(=O)(=O)c1ccc(Cl)cc1	-2	-7	·	-11	1	2	·	·
O=C(c1ccc(Br)cc1)C(CN1CCOCC1)c1ccccc1 (configuration not stated)	-20	26*	·	14	-56	-4	27*	-3
COCCCNC(=O)CSc1nnc(-c2cccnc2)n1C1CCCCC1	16	·	·	·	2	·	·	·
CC1CCCCN1C(=S)NC(=O)c1cc(Br)ccc1Cl (configuration not stated)	2	7	·	4	-2	-18	·	·
CC1CN(Cc2cc(=O)oc3cc(O)c(Cl)cc23)CC(C)O1 (configuration not stated)	1	-9	·	-21	2	·	·	·
COc1ccc(OC)c2sc(N(CCN(C)C)C(=O)/C=C/c3cccs3)nc12	-6	21*	·	-13	8	7	38*	8
CCCNC(=O)c1ccc(COc2cccc3ccccc23)o1	-7	26*	·	-1	-4	-3	2	-4
O=C(/C=C/c1c[nH]c2ccccc12)c1ccccc1	-7	30*	22	12	2	-4	30*	35*
COc1ccc(Cc2c(-c3ccc(OC)c(OC)c3)nc3ccc(C)cn23)c(C)c1	22	5	·	·	19	29	·	·
O=S(=O)(CS(=O)(=O)c1ccc(Br)cc1)c1ccc(Br)cc1	5	·	·	·	1	·	·	·
COc1ccc(-c2nnc(SCC(=O)N/N=C(\C)c3ccc(-c4ccccc4)cc3)n2-c2ccc(C)cc2)cc1	-8	·	·	·	-3	·	·	·
COC(=O)C1CCCCN1C(=O)c1cc(COc2cccc3cccnc23)on1 (configuration not stated)	-3	-7	·	-1	1	33	·	·
Clc1ccc(-n2ncc3c(N4CCCCCC4)ncnc32)cc1	0	-4	11	3	8	-12	·	·
CC(C)C(=O)N1CCN(c2nc(-c3ccccc3)c3c(c2C#N)CCCC3)CC1	0	-5	5	2	0	·	·	·
CC1(C)CC(=O)C(C=Nc2ccc(C(=O)c3ccccc3)cc2N=CC2=C(O)CC(C)(C)CC2=O)=C(O)C1	-11	27*	14	18	20	36	-3	-3
CC(=O)C[C@@H](O)CC(=O)[C@H]1OC(=O)CCCCCCCCc2ccccc21	-10	-8	·	0	0	-17	·	·
CC1(C)C=C2C(N(CC3CC3)C(=N)N2C(=O)OCc2ccccc2)n2c(=O)n(-c3ccccc3)c(=O)n21 (configuration not stated)	-2	·	·	·	1	·	·	·
COc1ccc(-c2sc3ccccc3c2-c2ccc(OCCN3CCCCC3)cc2)cc1	-7	-8	·	-2	-6	-13	·	·
CC(C)(C)NC(=O)C(c1ccccc1F)n1c(=O)c(-c2cc3ccccc3[nH]2)nc2ccccc21 (configuration not stated)	1	50*	·	·	2	·	46*	68*
O=C(NCc1cccnc1)/C(=C\c1ccc(-c2cccc(Cl)c2)o1)S(=O)(=O)c1ccccc1	-7	35*	-3	13	-21	9	48*	4
Cc1ccc(-c2nnn(CC(=O)Nc3ccccc3N3CCOCC3)n2)cc1	0	21*	-1	-6	10	-2	-3	2
CCN(C(=O)[C@H]1CC(=O)O[C@@H]1c1ccccc1)c1ccccc1	1	·	·	·	-4	·	·	·
SMILES	GC-B act	NOD2 RIPK2 PPI	TLR4 MyD88 comp	TLR9-MyD88 inh	NPR1 activator	Neddylation inh	NOD2 RIPK2 conf	BLA counter
O=C1/C(=C\c2ccccc2)CN(C(=O)CCN2CCCCC2)C/C1=C/c1ccccc1	-2	36*	·	12	12	1	55*	1
CCN=C1NC(c2cccc(F)c2)C(C(=O)OC)=C(C)N1Cc1ccccc1C(F)(F)F (configuration not stated)	-18	·	·	·	-21	·	·	·
CC1=C(C)CS(=O)N(S(=O)(=O)c2ccc(Cl)cc2)C1 (configuration not stated)	17	37*	0	9	20	1	29*	3
COc1ccc(/C=C/C(=O)c2ccccc2)c(OC)c1	-5	-6	2	3	-2	23	·	·
CC(=O)OC1CCC2(C)C(CCC3C4CC=C(C(C)=O)C4(C)OC(=O)CC32)C1 (configuration not stated)	2	39*	·	-2	9	2	39*	-3
N#CC1C(=O)c2ccccc2C1c1ccccc1 (configuration not stated)	2	48*	·	7	8	·	-6	0
Cc1ccc(CNC(=O)O[C@H]2CC[C@@]34CCCN3C(=O)CCC[C@H]4C2)o1	0	·	·	·	-2	·	·	·
CC(C)C(=O)N1CCN(c2ccc(NC(=O)c3ccc([N+](=O)[O-])o3)cc2Cl)CC1	-2	26*	17	6	2	-12	23*	8
Cc1ccccc1-c1ccc2c(c1)[C@@H]1C[C@H](N(C)S(=O)(=O)c3ccc(Cl)cc3)[C@H]([C@H](C)O)CN1CC2	2	·	·	·	0	·	·	·
O=[N+]([O-])c1ccc(Sc2ccncn2)c([N+](=O)[O-])c1	-2	24*	·	12	3	-24	23*	-1
CC(C)OCCCn1c(SC(C)C(=O)NC2CC2)nc2ccccc2c1=O (configuration not stated)	-1	-8	·	5	0	4	·	·
COc1ccc(C2=NN(c3ccc(C(=O)O)cc3)C(c3ccc(OC)c(OC)c3)C2)cc1 (configuration not stated)	-3	25*	·	9	17	33	20	31*
CCC(C)(C)n1nnnc1C(C(C)C)N(Cc1ccco1)Cc1cc2cc3c(cc2[nH]c1=O)OCO3 (configuration not stated)	-2	44*	10	15	-14	·	5	-2
CCN(CC)c1ccc2cc(C(C)=O)c(=O)oc2c1	0	9	-5	-5	2	20	·	·
O=C1/C(=C/c2ccco2)CCc2ccccc21	0	-5	-7	4	1	2	·	·
O=C(/C=C/N1CCOCC1)c1coc2ccccc12	4	29*	2	-5	7	5	-2	-8
Cc1[nH]c(=S)c(C#N)c2c1CCCC2	-1	27*	-10	2	6	-21	-9	-6
